# Where “and” joins values, the source holds several entries; their conditions need not be identical. Identical values can stand only once. Records with an inconclusive call do not appear. A structure can be active in one record and inactive in another. Calls of active or inactive are those of the source. Unless noted, calls come from the whole dose curve; as a rule, active = well fitted curve in either direction with a large enough effect (not every such curve was filed as active); inconclusive = small, poorly fitted or top-dose-only effect, or another doubt; inactive = flat fitted curve, though single readings scatter.
# How the values were obtained:
# [1] = AP1 Signaling Pathway (AID 357); conditions: ME-180 AP-1-bla reporter, EGF-induced, beta-lactamase ratio, 5 h;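 note: ME-180 reporter cells stimulated with EGF at its EC50 level; % is set by controls: 0 for no effect and ±100 for the full control effect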
# In short: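 AP-1-bla ME-180 cells, Opti-MEM + 0.5% dialyzed FBS, plated overnight 37 °C. Cpd titration + EC50 EGF, 5 h 37 °C. CCF4 2.5 h RT; ex 405, em 460/530 ratio → %activity, AC50.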
# [2] = target: Cytochrome P450 1A2 (Homo sapiens) (UniProt P05177); assay: p450-cyp1a2 (AID 410; calls by dose curve;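 note: -100% = full effect of reference inhibitor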)
# In short: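 O-Demethylation of luciferin 6' methyl ether by human CYP1A2 is monitored as luciferase luminescence. Substrate sits at Km (100uM); enzyme is 20nM. Values are scaled to 57 uM furafylline as maximal inhibition.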
# [3] = NFAT Signaling Pathway (AID 444); conditions: Jurkat NFAT-bla M1, carbachol, beta-lactamase ratio, 5 h;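 note: carbachol stimulus at about its EC50 of 1 µM final; % is set by controls: 0 for no effect and ±100 for the full control effect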
# In short: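 Read-out: CCF4 FRET ratio (460 nm/530 nm) after 1 h RT dye loading, used for %activity and AC50 from titration series. Cells: Jurkat NFAT-β-lactamase/M1 line, treated with compound plus 1 uM carbachol for 5 h, 37 °C.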
# [4] = Stat Signaling Pathway (AID 446); conditions: ME-180 (cervical carcinoma) SIE beta-lactamase reporter, IL-6 stimulated, 5 h;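 note: ME-180 cervical cancer cells given 40 pM IL-6 alongside compound; SIE-controlled beta-lactamase reporter measured as 460/530 nm FRET emission ratio; % is set by controls: 0 for no effect and ±100 for the full control effect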
# In short: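 Overnight-plated ME-180 cells bearing a STAT Inducible Element beta-lactamase reporter; 5 h co-exposure to compound and 40 pM IL-6; values normalized to 300 pM IL-6 and 125 nM JAK inhibitor controls.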
# [5] = target: Glucocorticoid receptor (Homo sapiens) (UniProt P04150); assay: GR-GFP Redistribution (AID 450;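 active = compounds whose dose series gives a full or clear partial fitted curve of increased nuclear translocation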; note: potency is the fitted concentration of half-maximal effect); conditions: U2OS GR-GFP nuclear translocation, laser cytometry, 2 h
# [6] = target: Glucocorticoid receptor (Homo sapiens) (UniProt P04150); assay: GR-EFC Redistribution (AID 451; calls by dose curve; note: potency is the fitted concentration of half-maximal effect); conditions: CHO-K1 GR-EFC translocation, beta-gal luminescence, 2 h
# In short: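 Translocation of GR-ED fusion to nuclear EA restores b-gal, read by luminescence after 1 h room-temperature detection. Engineered CHO-K1 biosensor cells, 1,000/well, exposed 2 h at 37 C to titrations up to 46 uM final.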
# [7] = target: Mitogen-activated protein kinase 10 (Mus musculus) (UniProt Q61831); assay: JNK3 AlphaScreen Assay (AID 530);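 note: kinase came from lysate of stimulated human HepG2 cells; signal reports phosphorylation of biotinylated GST-cJun 1-79 at Ser73 with 10 µM ATP; % is set by controls: 0 for no effect and ±100 for the full control effect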
# In short: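 qHTS titrations with 15 min compound pre-incubation before adding ATP (10 uM final). Read-out: AlphaScreen of Ser73-phosphorylated biotin-GST-cJun using HepG2 lysate JNK3 activated by IL-1β and TNFα.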
# [8] = target: 3',5'-cyclic-AMP phosphodiesterase 4B (Homo sapiens) (UniProt Q07343); assay: qHTS Assay for Inhibitors of PDE-IV (AID 607; active = well fitted activation curve with a large enough effect in the main read-out, with a control signal flat, not every such curve was filed as active; note: potency is the fitted concentration of half-maximal effect)
# In short: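 Live HEK293 cells with a modified cyclic nucleotide-gated (CNG) channel report intracellular cAMP via membrane-potential dye fluorescence (ex 535/em 590 nm). Endogenous PDE-IV was targeted. Compounds were tested at up to 22.9 uM final; RO 20-1724 100 uM served as control.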
# [9] = target: Guanine nucleotide-binding protein G(i) subunit alpha-1 (Homo sapiens) (UniProt P63096); assay: qHTS Assay for Inhibitors of RGS12 GoLoco Motif Activity (Green Fluorophore) (AID 879; active = well fitted curve in the direction sought with a large enough effect; an effect the other way counts as inactive or inconclusive;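 note: 0% = labeled peptide with Gαi1 and full inhibition = labeled peptide alone without protein; negative values mean loss of peptide binding seen as reduced polarization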)
# In short: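 A drop in FITC polarization marked displacement of the FITC-tagged RGS12 GoLoco peptide (10 nM) from Gαi1 (50 nM). Compounds were incubated 10 min at room temperature in Tris pH 7.5 buffer containing 150 mM NaCl, 0.1 mM GDP and 0.05% NP40; unlabeled peptide titration served as control.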
# [10] = target: Cytochrome P450 3A4 (Homo sapiens) (UniProt P08684); assay: qHTS Assay for Activators of Cytochrome P450 3A4 (AID 885; active = well fitted curve in the direction sought with a large enough effect; an effect the other way counts as inactive or inconclusive; note: nearly all actives have a fitted effect of over 65% in size; note: potency is the fitted concentration of half-maximal effect)
# In short: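 Using 20nM recombinant human CYP3A4 in potassium phosphate (200mM), substrate Luciferin-PPXE at 25uM, luminescent luciferin detection followed a 60-min RT NADPH reaction; data scaled to 57 uM ketoconazole.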
# [11] = qHTS Assay for Identification of Small Molecule Agonists for Thrombopoietin (TPO) Signaling Pathway (AID 917; active = well fitted curve in the direction sought with a large enough effect; an effect the other way counts as inactive or inconclusive; note: % is set by controls: 0 for no effect and ±100 for the full control effect)
# In short: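 Human TPO receptor–transfected Ba/F3 cells (murine, IL-3-dependent) in IL-3-deficient medium; compounds plus TPO at EC50, 26 pM final; 24 hrs, 37 C; GpIIb-luciferase luminescence after 10 min RT detection.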
# [12] = target: Muscarinic acetylcholine receptor M1 (Rattus norvegicus) (UniProt P08482); assay: qHTS Assay for Antagonists of Acetylcholine Muscarinic M1 Receptor: Measurement of IP-One Response (AID 944; active = well fitted curve in the direction sought with a large enough effect; an effect the other way counts as inactive or inconclusive; note: nearly all actives have a fitted effect of over 75% in size)
# In short: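 Antagonist mode with rat M1 receptor transfected into CHO cells. Compound is added first for 10 min, carbachol at its EC80 follows for 30 min, and lysis reagents then allow TR-FRET detection of accumulated IP1.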
# [13] = target: Pyruvate kinase (Leishmania mexicana) (UniProt Q27686); assay: qHTS Validation Assay for Inhibitors of Leishmania Mexicana Pyruvate Kinase (AID 945; active = well fitted curve in the direction sought with a large enough effect; an effect the other way counts as inactive or inconclusive;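 note: 0% = DMSO only neutral control wells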)
# In short: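 qHTS eight-point titrations against 0.2 nM LmPYK (E451W) in imidazole buffer pH 7.2 with 0.5 mM PEP, 0.1 mM ADP; 1 h, room temperature. Readout: PKLight luminescence, normalized to neutral DMSO wells.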
# [14] = target: Pyruvate kinase PKM (Homo sapiens) (UniProt P14618); assay: qHTS Assay for Activators of Human Muscle Pyruvate Kinase (AID 954; active = well fitted curve in the direction sought with a large enough effect, not every such curve was filed as active;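 note: 0% = uninhibited enzyme and -100% = no enzyme or full thiadiazolimine inhibition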)
# In short: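 Screening used highly purified human pyruvate kinase M2 under submaximal activity, with PEP at its Km and ADP below Km. After an hour at room temperature, ATP was read by luciferase luminescence.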
# [15] = target: Alpha-galactosidase A (Homo sapiens) (UniProt P06280); assay: Counterscreen for Glucocerebrosidase Inhibitors: qHTS Assay for Human alpha-Galactosidase at pH 4.5 (AID 992; active = well fitted curve in the direction sought with a large enough effect; an effect the other way counts as inactive or inconclusive; note: 0% is about no effect)
# In short: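 Each compound is preincubated briefly with 2 nM enzyme before substrate addition (80 uM); plates then sit 20 min at ambient temperature, are quenched with 1M NaOH/1M glycine, and read fluorometrically.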
# [16] = target: alpha-glucosidase (Oryza sativa, rice) (UniProt Q653V4); assay: Counterscreen for Glucocerebrosidase Inhibitors: qHTS Assay for Rice alpha-Glucosidase at pH 5.0 (AID 997; active = well fitted curve in the direction sought with a large enough effect; an effect the other way counts as inactive or inconclusive;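 note: 0% = full activity with enzyme and -100% = basal without enzyme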)
# In short: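 Endpoint fluorogenic assay at pH 5.0: compounds (0.7 nM to 77 uM) titrated against 4 nM rice enzyme and 400 uM 4-MU-alpha-glucoside for 20 min at room temperature; NaOH/glycine stop, read ex 365/em 440 nm, Hill-fitted AC50.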
# [17] = target: Muscarinic acetylcholine receptor M1 (Rattus norvegicus) (UniProt P08482); assay: qHTS Assay for Antagonists of Acetylcholine Muscarinic M1 Receptor: Kinetic Measurement of Intracellular Calcium Response (AID 943; active = well fitted curve in the direction sought with a large enough effect; an effect the other way counts as inactive or inconclusive;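 note: Fluo-4 calcium signal as peak divided by basal fluorescence over 4 min; nearly all actives have a fitted effect of over 75% in size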)
# In short: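 Antagonism is measured as inhibition of the carbachol-evoked calcium rise in CHO cells transfected with rat M1. Cells are dye-loaded, exposed to compound for 10 min, then stimulated with 100 nM carbachol (EC80).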
# [18] = target: Lysosomal acid glucosylceramidase (Homo sapiens) (UniProt P04062); assay: Glucocerebrosidase-p2 (AID 348; in the data active = potency below about 10 µM; note: potency is the fitted concentration of half-maximal effect); conditions: purified GBA, blue fluorogenic substrate, 40 min
# In short: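 Normal human glucocerebrosidase (0.2 nM) with blue fluorogenic substrate (80 uM final) in citrate/phosphate pH 5.9 with 10mM sodium taurocholate, 0.01% tween-20; 40 min RT, NaOH/glycine stop; fluorescence Ex 365/Em 440; AC50 from a titration from 0.6 nM upwards.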
# [19] = target: Cytochrome P450 2D6 (Homo sapiens) (UniProt P10635); assay: qHTS Assay for Inhibitors and Substrates of Cytochrome P450 2D6 (AID 891; active = well fitted curve in the direction sought with a large enough effect; an effect the other way counts as inactive or inconclusive; note: nearly all actives have a fitted effect of over 60% in size; note: potency is the fitted concentration of half-maximal effect)
# In short: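 Luminescent read-out of luciferin formed by 5 nM human CYP2D6 demethylating 30 uM Luciferin-ME EGE (Km level) over 60 min at room temperature after NADPH regeneration addition. Data normalized to full inhibition by 1.43 uM quinidine.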
# [20] = target: Cytochrome P450 2C19 (Homo sapiens) (UniProt P33261); assay: qHTS Assay for Inhibitors and Substrates of Cytochrome P450 2C19 (AID 899; active = well fitted curve in the direction sought with a large enough effect; an effect the other way counts as inactive or inconclusive; note: % is set by controls: 0 for no effect and ±100 for the full control effect; nearly all actives have a fitted effect of over 60% in size)
# In short: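 Luminescence readout of luciferin formed from 10uM Luciferin-H EGE (KM level) by 5 nM CYP2C19 in 50mM KPO4. 60 min NADPH-driven reaction at 37C after 10 min compound preincubation; data scaled to 57uM ketoconazole inhibition.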
# [21] = at 7.69 µM (top of the series) unless noted
# Cytochrome P450 3A4 (Homo sapiens), sequence (P08684 whole entry, looked up): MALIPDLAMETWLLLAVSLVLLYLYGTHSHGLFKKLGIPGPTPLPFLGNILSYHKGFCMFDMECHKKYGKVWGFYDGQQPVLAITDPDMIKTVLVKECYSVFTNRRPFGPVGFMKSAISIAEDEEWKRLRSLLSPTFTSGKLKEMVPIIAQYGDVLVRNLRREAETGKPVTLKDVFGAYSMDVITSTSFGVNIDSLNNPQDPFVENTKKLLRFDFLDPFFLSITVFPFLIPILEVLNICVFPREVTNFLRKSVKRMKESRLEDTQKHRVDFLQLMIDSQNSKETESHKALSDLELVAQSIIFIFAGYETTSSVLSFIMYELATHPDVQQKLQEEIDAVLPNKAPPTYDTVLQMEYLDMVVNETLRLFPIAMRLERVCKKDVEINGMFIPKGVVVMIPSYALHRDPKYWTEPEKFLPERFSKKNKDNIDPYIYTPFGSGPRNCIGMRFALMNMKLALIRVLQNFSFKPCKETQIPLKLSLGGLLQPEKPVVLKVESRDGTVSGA
# Cytochrome P450 1A2 (Homo sapiens), sequence (P05177 whole entry, looked up): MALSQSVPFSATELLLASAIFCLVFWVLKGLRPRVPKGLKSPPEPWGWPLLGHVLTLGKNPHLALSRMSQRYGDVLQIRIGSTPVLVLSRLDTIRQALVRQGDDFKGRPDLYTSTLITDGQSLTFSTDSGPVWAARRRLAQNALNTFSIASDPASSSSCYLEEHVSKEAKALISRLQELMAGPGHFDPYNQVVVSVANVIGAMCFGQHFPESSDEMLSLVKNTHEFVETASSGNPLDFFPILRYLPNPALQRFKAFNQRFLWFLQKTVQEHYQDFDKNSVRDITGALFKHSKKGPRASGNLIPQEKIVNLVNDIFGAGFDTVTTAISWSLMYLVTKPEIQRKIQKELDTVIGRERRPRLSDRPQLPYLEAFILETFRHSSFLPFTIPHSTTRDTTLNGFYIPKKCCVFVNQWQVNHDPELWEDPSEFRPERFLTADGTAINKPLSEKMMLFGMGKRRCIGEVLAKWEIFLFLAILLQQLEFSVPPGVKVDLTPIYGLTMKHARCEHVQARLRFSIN
# Guanine nucleotide-binding protein G(i) subunit alpha-1 (Homo sapiens), sequence (P63096 whole entry, looked up): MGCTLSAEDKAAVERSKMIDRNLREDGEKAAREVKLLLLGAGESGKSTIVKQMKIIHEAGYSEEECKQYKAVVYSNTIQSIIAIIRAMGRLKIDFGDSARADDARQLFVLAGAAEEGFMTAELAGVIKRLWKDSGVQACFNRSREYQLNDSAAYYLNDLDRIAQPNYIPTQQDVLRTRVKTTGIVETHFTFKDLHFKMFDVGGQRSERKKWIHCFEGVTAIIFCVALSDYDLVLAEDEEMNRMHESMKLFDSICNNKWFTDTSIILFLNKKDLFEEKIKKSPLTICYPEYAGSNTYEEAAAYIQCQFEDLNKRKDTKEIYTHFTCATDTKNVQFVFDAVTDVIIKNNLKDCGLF
# Glucocorticoid receptor (Homo sapiens), sequence (P04150 whole entry, looked up, the tested form may be a part): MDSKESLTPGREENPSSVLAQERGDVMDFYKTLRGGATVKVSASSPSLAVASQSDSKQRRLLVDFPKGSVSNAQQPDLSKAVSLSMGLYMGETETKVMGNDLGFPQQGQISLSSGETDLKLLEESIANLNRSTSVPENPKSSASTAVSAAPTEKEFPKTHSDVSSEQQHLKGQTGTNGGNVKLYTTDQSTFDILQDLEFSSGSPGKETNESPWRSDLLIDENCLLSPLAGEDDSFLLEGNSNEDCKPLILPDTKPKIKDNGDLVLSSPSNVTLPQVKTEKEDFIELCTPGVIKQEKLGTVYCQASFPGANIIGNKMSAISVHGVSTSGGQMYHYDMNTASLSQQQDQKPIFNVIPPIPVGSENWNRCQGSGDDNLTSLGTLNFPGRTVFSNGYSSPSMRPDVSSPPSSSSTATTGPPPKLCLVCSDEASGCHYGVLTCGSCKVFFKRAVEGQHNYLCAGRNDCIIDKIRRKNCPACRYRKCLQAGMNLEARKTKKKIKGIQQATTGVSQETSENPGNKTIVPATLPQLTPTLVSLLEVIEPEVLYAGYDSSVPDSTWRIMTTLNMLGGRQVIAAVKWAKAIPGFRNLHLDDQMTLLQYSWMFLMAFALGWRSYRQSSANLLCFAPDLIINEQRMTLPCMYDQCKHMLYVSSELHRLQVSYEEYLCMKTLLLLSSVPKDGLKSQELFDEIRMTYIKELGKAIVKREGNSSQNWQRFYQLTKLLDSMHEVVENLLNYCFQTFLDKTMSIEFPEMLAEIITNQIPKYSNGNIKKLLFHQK
# Pyruvate kinase (Leishmania mexicana), sequence (Q27686 2-499 E452W): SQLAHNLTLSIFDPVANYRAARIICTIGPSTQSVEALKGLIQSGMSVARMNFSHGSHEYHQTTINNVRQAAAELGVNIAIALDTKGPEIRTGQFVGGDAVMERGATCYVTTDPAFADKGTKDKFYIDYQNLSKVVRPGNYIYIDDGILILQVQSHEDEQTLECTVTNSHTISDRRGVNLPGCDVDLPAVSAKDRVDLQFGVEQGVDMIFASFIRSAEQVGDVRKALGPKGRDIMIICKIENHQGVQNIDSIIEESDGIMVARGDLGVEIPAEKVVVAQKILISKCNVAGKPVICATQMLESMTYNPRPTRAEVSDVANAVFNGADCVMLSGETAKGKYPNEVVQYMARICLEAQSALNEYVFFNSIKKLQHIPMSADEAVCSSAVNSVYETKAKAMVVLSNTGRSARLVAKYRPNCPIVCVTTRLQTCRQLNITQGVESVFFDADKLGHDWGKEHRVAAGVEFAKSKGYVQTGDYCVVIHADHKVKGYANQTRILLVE
# Muscarinic acetylcholine receptor M1 (Rattus norvegicus), sequence (P08482 whole entry, looked up): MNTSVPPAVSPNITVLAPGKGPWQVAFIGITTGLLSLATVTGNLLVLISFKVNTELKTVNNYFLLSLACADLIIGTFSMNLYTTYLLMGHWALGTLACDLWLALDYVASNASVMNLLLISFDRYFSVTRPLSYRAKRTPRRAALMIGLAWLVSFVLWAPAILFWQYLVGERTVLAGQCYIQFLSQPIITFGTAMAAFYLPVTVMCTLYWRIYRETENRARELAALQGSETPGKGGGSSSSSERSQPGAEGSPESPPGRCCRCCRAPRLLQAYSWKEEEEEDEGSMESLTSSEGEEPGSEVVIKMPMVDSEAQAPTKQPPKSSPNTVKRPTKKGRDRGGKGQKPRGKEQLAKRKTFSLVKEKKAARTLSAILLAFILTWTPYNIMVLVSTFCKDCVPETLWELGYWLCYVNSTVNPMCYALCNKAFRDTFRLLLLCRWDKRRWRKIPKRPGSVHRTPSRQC
# 3',5'-cyclic-AMP phosphodiesterase 4B (Homo sapiens), sequence (Q07343 whole entry, looked up): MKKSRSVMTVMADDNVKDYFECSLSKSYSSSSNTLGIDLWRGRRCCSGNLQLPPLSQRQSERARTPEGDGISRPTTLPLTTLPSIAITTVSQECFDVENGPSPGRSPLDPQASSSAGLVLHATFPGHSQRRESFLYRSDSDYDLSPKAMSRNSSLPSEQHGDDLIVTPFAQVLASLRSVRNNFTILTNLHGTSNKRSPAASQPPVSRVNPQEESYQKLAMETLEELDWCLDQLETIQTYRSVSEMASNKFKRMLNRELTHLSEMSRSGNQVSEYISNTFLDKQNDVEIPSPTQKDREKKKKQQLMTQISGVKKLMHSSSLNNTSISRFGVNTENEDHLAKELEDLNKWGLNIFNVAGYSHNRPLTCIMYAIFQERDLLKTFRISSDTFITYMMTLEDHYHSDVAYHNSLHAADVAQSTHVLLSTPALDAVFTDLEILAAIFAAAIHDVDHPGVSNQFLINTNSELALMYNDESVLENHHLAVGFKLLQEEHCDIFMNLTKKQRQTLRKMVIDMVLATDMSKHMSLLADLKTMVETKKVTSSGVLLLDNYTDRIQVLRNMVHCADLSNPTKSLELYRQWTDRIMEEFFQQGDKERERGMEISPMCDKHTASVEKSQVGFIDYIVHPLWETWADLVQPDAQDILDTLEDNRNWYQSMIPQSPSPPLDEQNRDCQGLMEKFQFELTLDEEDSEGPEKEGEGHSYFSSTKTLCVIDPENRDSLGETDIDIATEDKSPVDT
# Alpha-galactosidase A (Homo sapiens), sequence (P06280 whole entry, looked up): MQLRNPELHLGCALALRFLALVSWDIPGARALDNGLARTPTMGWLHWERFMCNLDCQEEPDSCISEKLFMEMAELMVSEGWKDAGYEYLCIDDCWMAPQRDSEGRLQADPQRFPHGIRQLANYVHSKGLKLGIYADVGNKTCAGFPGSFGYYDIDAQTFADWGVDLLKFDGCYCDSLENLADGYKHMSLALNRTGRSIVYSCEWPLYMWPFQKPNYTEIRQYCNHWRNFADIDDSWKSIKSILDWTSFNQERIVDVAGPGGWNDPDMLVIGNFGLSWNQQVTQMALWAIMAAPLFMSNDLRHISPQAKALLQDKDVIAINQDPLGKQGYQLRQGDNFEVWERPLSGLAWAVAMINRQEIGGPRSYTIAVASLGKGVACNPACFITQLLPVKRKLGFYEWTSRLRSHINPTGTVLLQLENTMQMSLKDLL
# Cytochrome P450 2D6 (Homo sapiens), sequence (P10635 whole entry, looked up): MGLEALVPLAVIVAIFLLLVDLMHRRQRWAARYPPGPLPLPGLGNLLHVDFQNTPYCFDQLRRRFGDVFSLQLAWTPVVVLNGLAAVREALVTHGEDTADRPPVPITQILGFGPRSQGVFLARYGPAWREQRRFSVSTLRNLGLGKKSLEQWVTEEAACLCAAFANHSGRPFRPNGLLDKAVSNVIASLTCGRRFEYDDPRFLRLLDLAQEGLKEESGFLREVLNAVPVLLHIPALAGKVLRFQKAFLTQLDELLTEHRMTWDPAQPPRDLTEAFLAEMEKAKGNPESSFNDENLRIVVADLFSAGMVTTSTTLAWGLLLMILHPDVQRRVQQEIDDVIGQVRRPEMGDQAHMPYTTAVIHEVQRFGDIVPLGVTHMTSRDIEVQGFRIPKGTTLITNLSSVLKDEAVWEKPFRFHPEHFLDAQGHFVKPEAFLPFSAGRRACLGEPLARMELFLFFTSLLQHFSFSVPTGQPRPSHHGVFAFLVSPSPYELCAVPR
structure (smiles),measurement,setting,value
COc1cc2c(cc1OC)[C@H](c1ccccc1)CN(C)CC2,"activity change, negative = inhibition",[1]; [21],-2.12% [at 38 µM] (inactive)
same,Potency,[2],inactive
same,"activity change, negative = inhibition",[3]; [21],-8.45% [at 38 µM] (inactive)
same,"activity, negative = inhibition",[4]; [21],0.584% [at 38 µM] (inactive)
same,Potency,[5],> 46 µM (inactive)
same,Potency,[6],> 46 µM (inactive)
same,Potency,[7],inactive
same,Potency,[8],inactive
same,outcome,[9],inactive
same,Potency,[10],12.6 µM (active)
same,outcome,[11],inactive
same,Potency,[12],inactive
same,outcome,[13],inactive
same,outcome,[14],inactive
same,outcome,[15],inactive
same,Potency,[16],inactive
CC(C)(C)c1ccc([C@@H](O)CCCN2CCC(C(O)(c3ccccc3)c3ccccc3)CC2)cc1,"activity change, negative = inhibition",[1]; at 17.2 µM (top of the series),2.82% (inactive)
same,"activity change, negative = inhibition",[1]; at 38 µM (top of the series),6.21% (inactive)
same,"activity change, negative = inhibition",[3]; at 17.2 µM (top of the series),-18.2% (inactive)
same,"activity change, negative = inhibition",[3]; at 38 µM (top of the series),-0.347% (inactive)
same,"activity, negative = inhibition",[4]; at 17.2 µM (top of the series),-5.86% (inactive)
same,"activity, negative = inhibition",[4]; at 38 µM (top of the series),9.55% (inactive)
same,Potency,[5],> 46 µM (inactive) and > 20.6 µM (inactive)
same,Potency,[6],> 46 µM (inactive) and > 20.6 µM (inactive)
same,Potency,[7],inactive
same,Potency,[8],2 µM (active) and inactive
O=C(O)/C(=C\c1ccccc1)c1ccccc1,"activity change, negative = inhibition",[1]; [21],3.72% (inactive)
same,Potency,[2],inactive
same,"activity change, negative = inhibition",[3]; [21],1.44% (inactive)
same,"activity, negative = inhibition",[4]; [21],-0.514% (inactive)
same,Potency,[5],> 46 µM (inactive)
same,Potency,[6],> 9.22 µM (inactive)
same,Potency,[7],inactive
same,Potency,[8],inactive
O=C1O/C(=C\Br)CC[C@@H]1c1cccc2ccccc12,"activity change, negative = inhibition",[1]; [21],-0.931% [at 38 µM] (inactive)
same,Potency,[2],inactive
same,"activity change, negative = inhibition",[3]; [21],-0.824% [at 38 µM] (inactive)
same,"activity, negative = inhibition",[4]; [21],4.17% [at 38 µM] (inactive)
same,Potency,[5],> 46 µM (inactive)
same,Potency,[6],> 46 µM (inactive)
same,Potency,[7],inactive
same,Potency,[8],inactive
same,outcome,[9],inactive
same,Potency,[10],inactive
same,Potency,[17],inactive
same,Potency,[12],inactive
same,outcome,[13],inactive
same,outcome,[15],inactive
same,Potency,[16],inactive
O=C1C=C(N2CCN(c3ccccn3)CC2)C(=O)c2c(O)ccc(O)c21,Potency,[18],> 11.4 µM (inactive)
same,"activity, negative = inhibition",[4]; [21],-4.42% (inactive)
same,Potency,[5],> 46 µM (inactive)
same,Potency,[6],> 9.22 µM (inactive)
same,Potency,[8],inactive
Oc1ccc([C@@H]2CNCCc3c2cc(O)c(O)c3Cl)cc1,"activity change, negative = inhibition",[1]; [21],-5.37% [at 38 µM] (inactive)
same,Potency,[2],inactive
same,"activity change, negative = inhibition",[3]; [21],1.42% [at 38 µM] (inactive)
same,"activity, negative = inhibition",[4]; [21],18.7% [at 38 µM] (inactive)
same,Potency,[5],> 46 µM (inactive)
same,Potency,[6],> 46 µM (inactive)
same,Potency,[7],inactive
same,Potency,[8],inactive
same,outcome,[9],inactive
same,Potency,[10],inactive
same,Potency,[19],3.16 µM (active)
same,outcome,[13],inactive
same,outcome,[14],inactive
same,outcome,[15],inactive
same,Potency,[16],inactive
C[C@H]1CN(CCO)CCN1c1ccccc1,"activity change, negative = inhibition",[1]; [21],11.5% (inactive)
same,Potency,[2],inactive
same,"activity change, negative = inhibition",[3]; [21],-5.83% (inactive)
same,"activity, negative = inhibition",[4]; [21],7.5% (inactive)
same,Potency,[5],> 46 µM (inactive)
same,Potency,[6],> 9.22 µM (inactive)
same,Potency,[7],inactive
N[C@H](Cc1ccc(O)c(I)c1)C(=O)O,"activity change, negative = inhibition",[1]; [21],6.16% [at 38 µM] (inactive)
same,Potency,[2],inactive
same,"activity change, negative = inhibition",[3]; [21],8.86% [at 38 µM] (inactive)
same,"activity, negative = inhibition",[4]; [21],-3.36% [at 38 µM] (inactive)
same,Potency,[5],> 46 µM (inactive)
same,Potency,[6],> 46 µM (inactive)
same,Potency,[7],inactive
same,Potency,[8],inactive
same,Potency,[19],inactive
same,Potency,[20],inactive
